These results are taken from PubChem BioAssay (Tox21).

Values joined by “and” are separate entries in the source; they are usually repeats but may differ in a detail not shown here. Equal entries are not always repeated. Values without a mark were called inactive. Results filed as inconclusive are left out. Active and inactive are the calls of the source. Unless noted, calls follow the shape of the dose curve; as a rule, active = well fitted curve in the direction sought with a large enough effect in the repeat runs; inconclusive = weak or mixed curves; inactive = no such curve, though single readings can be large; an effect the other way counts as inactive or inconclusive.

Assay [1] is described as follows: qHTS assay to identify small molecule agonists of the hypoxia (HIF-1) signaling pathway (AID 1224846; active = well fitted activation curve with a large enough effect in the signal ratio in the repeat runs, not every such curve was filed as active; the % refers to the signal ratio; also: potency is read from the fitted curve at half-maximal effect). The essentials:
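HRE-bla ME-180 cells (beta-lactamase reporter under hypoxia response element) were plated at 2,000 cells/well in medium with 0.5% dialyzed FBS, rested 5 hrs, then given compounds in DMSO for 17 hrs at 37C, 5% CO2. Reporter induction was read with CCF4-AM FRET substrate.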

A short description of assay [2]: qHTS assay to identify small molecule agonists of the estrogen related receptor (ERR) signaling pathway from Tox21 library (AID 1224849; calls by dose curve; also: nearly all actives have a fitted effect of over 15% in size). As to conditions: ERR reporter cell line, ONE-Glo luciferase, 18 h. The essentials:
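ERR reporter cell line (NTP) seeded, rested 6 h at 37 C/5% CO2, then pinned with Tox21 compounds in DMSO. After 18 h at 37 C, ONE-Glo luciferase luminescence was read following 30 min at room temperature.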

Assay [3] is described as follows: qHTS RealTime-Glo MT Cell Viability Assay in HepG2 cells - 24 hour (AID 1224867). Also: nearly all actives have a fitted effect of over 50% in size. Also: potency is read from the fitted curve at half-maximal effect. The procedure, abridged: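 Cell number in HepG2 cultures estimated from NanoLuc luminescence generated by metabolic reduction of a prosubstrate by living cells. The homogeneous, nonlytic format allowed repeated reads at 0, 8, 16, 24, 32 and 40 h of compound exposure.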
In general terms: In qHTS, concentration-response curves come from the screen itself.

Assay [4] can be described thus: A CellTox Green Cytotoxicity Assay to monitor cytotoxicity in HEK293 cells - 0 hour (AID 1224869). Also: nearly all actives have a fitted effect of over 50% in size. Also: potency is read from the fitted curve at half-maximal effect. The essentials: (§1)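 HEK293 cells premixed with CellTox Green dye were seeded at 600 cells/well and left 5 h at 37 C/5% CO2 before pin transfer of 23 nL compound in DMSO. Fluorescence from dye bound to dead-cell DNA was read during 40 h treatment.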
A short description of assay [5]: qHTS assay to identify small molecule agonists of H2AX (AID 1224845; active = well fitted activation curve with a large enough effect in the signal ratio in the repeat runs, not every such curve was filed as active; the % refers to the signal ratio; also: potency is read from the fitted curve at half-maximal effect). The essentials: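 Wild-type CHO-K1 cells plated overnight, then exposed 3 hr at 37C to compounds at 15 concentrations (0.76% DMSO). Lysed, then HTRF anti-pH2AX(S139)-cryptate/anti-H2AX-d2 detection after 24 hr at room temperature; emissions 665 and 620 nm.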
Assay [6] is described as follows: qHTS assay to identify small molecule antagonists of the estrogen related receptor (ERR) signaling pathway from Tox21 library (AID 1224848). Also: nearly all actives have a fitted effect of over 50% in size. Also: potency is read from the fitted curve at half-maximal effect. The procedure, abridged: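 Screening used an ERR reporter line supplied by NTP, exposed for 18 h at 37 C to library compounds delivered in DMSO. Signal was luciferase luminescence developed with ONE-Glo at room temperature for 30 min.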

Assay [7] can be described thus: qHTS RealTime-Glo MT Cell Viability Assay in HEK293 cells - 32 hour (AID 1224868). Also: nearly all actives have a fitted effect of over 50% in size. Also: potency is read from the fitted curve at half-maximal effect. The procedure, abridged:
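Homogeneous bioluminescent viability format in HEK293 cells (600 cells/well). Following 5 h at 37 C/5% CO2, 23 nL compound was pintooled; the signal was measured repeatedly during 40 h incubation.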

The nature of assay [8]: qHTS RealTime-Glo MT Cell Viability Assay in HepG2 cells - 40 hour (AID 1224870). Also: nearly all actives have a fitted effect of over 50% in size. Also: potency is read from the fitted curve at half-maximal effect. The procedure, abridged:
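HepG2 cells mixed with RealTime-Glo MT reagents (NanoLuc plus cell-permeant prosubstrate) were seeded at 600 cells/well, incubated 5 h at 37 C/5% CO2, then pinned with compounds in DMSO; nonlytic luminescence tracked viability during 40 h treatment.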

Assay [9] is described as follows: A CellTox Green Cytotoxicity Assay to monitor cytotoxicity in HEK293 cells - 40 hour (AID 1224871). Also: nearly all actives have a fitted effect of over 45% in size. Also: potency is read from the fitted curve at half-maximal effect. The procedure, abridged:
as §1

Assay [10] is described as follows: qHTS assay to identify small molecule agonists of H2AX - cell viability counter screen (AID 1224847; calls by dose curve; also: nearly all actives have a fitted effect of over 30% in size; also: potency is read from the fitted curve at half-maximal effect). The procedure, abridged: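 Wild-type CHO-K1 cells (10% FBS medium) were plated overnight at 37C, exposed to compounds at 15 concentrations for 3 hr at 37C (0.76% DMSO final), and viability was read as CellTiter-Glo luminescence after 30 min at room temperature.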

[11] abbreviates: at 92.4 µM (top of the series) unless noted.
% is scaled to controls: 0 for no effect and ±100 for the full control effect.

Regarding `CN1CCN(CCC(=O)N2c3ccccc3Sc3ccc(C(F)(F)F)cc32)CC1`, the Potency entry in assay [1] and in assay [4] was “inactive” each time. Besides, the activity change, positive = activation in assay [2] (setting [11]) was -67.1% [at 42.5 µM]. Besides, the Potency in assay [3] is 23.9 µM (active).

With `Cc1cccc(N(C)C(=S)Oc2ccc3c(c2)C2CCC3C2)c1` (stereo not drawn), the Potency entry in [5], in [6], in [3], in assay [7], in [8] and in assay [9] was “inactive” each time. Further, the activity change, positive = activation in assay [2] (setting [11]) was -2.97% [at 42.5 µM].

For the molecule `Nc1c2ccccc2nc2ccccc12`, the Potency in [5] was 88.6 µM (active); in assay [6], 2.69 µM (active); in assay [7], 7.66 µM (active) and 2.39 µM (active); in assay [8], 24.2 µM (active) and 13.4 µM (active); in assay [9], 24.2 µM (active). The activity change, positive = activation was -23% in [2] (at 42.5 µM (top of the series)) and -63.6% in assay [2] (at 92.4 µM (top of the series)).

For `O=C(Nc1ccc(Oc2ccc(Cl)cc2)c(Cl)c1)c1cc(I)cc(I)c1O`, the Potency result in [5], in assay [3], in [7], in assay [4] and in [8] was “inactive” throughout. The activity change, positive = activation in assay [2] (setting [11]) is -35.9% [at 42.5 µM].

Consider `Cc1ccc2oc(CN(Cc3ccccc3)C(=O)Nc3c(F)cc(F)cc3F)c(-c3ccc(Cl)cc3)c2c1`, for which the Potency result in assay [5], in assay [7], in assay [4] and in assay [9] was “inactive” each time. Besides, the Potency in assay [6] was 23.6 µM (active). The activity change, positive = activation in [2] (setting [11]) is -42.4%.

For `S=c1[nH]c2ccccc2s1`, the Potency entry in assay [1], in [10], in assay [3], in assay [7], in assay [4] and in assay [8] was “inactive” in each case. Further, the Potency in assay [6] is 54.5 µM (active). Besides, in [2] (setting [11]), the activity change, positive = activation was -59.1%.

Take `CCc1cc(Cc2cc(CC)c(N)c(CC)c2)cc(CC)c1N`: the Potency result in [1], in assay [3], in [4], in assay [8] and in [9] was “inactive” each time. The Potency is 89.8 µM (active) in [10], 27.3 µM (active) in [6] and 38.9 µM (active) in [7]. Further, the activity change, positive = activation in assay [2] (setting [11]) is -60.8%.

With `O=C1CCCc2c1cc1ccc3cccc4ccc2c1c34`, the Potency was 49.6 µM (active) in assay [1] and 11.1 µM (active) in [7]. Moreover, the Potency result in [3], in [4] and in assay [8] was “inactive” throughout.

For `CN1CCC(Nc2ncc3ncnc(Nc4ccc(F)c(Cl)c4)c3n2)CC1`, the results for the Potency in assay [1] and in assay [7] were 8.49 µM (active) and 10.7 µM (active), respectively. The activity change, positive = activation in assay [2] (setting [11]) is -30.3% [at 42.5 µM]. Further, the Potency result in [4] is “inactive”.

Take `CC1(C)CCC(C)(C)c2cc(C(=O)Nc3ccc(C(=O)O)cc3)ccc21`: the Potency entry in assay [1], in assay [3], in [7] and in assay [8] was “inactive” in each case. In assay [2] (setting [11]), the activity change, positive = activation is -24.2%.

Regarding `CCOC(=O)/C=C(C)/C=C/C=C(C)/C=C/c1c(C)cc(OC)c(C)c1C`, the Potency entry in assay [5], in [3], in [4], in assay [8] and in assay [9] was “inactive” in each case.

For the molecule `CCN(Cc1cccnc1)C(=O)c1cccc(Cl)c1[C@]1(C)C(=O)N(Cc2ccc(OC)cc2OC)c2ccc(Cl)cc21`, the Potency result in assay [5] and in [10] was “inactive” each time. For the same molecule, the Potency in assay [7] is 20.4 µM (active).

In the case of `O=C(NOCC1CC1)c1ccc(F)c(F)c1Nc1ccc(I)cc1Cl`, the Potency entry in assay [5] and in [4] was “inactive” each time. Also, the Potency was 11.9 µM (active) in assay [6] and 0.535 µM (active) in assay [8]. Moreover, the activity change, positive = activation in assay [2] (setting [11]) is -59% [at 42.5 µM].

With `Clc1ccc2cc3ccccc3cc2c1`, the Potency in assay [1] is 30.9 µM (active). Moreover, the Potency result in assay [10], in [6], in assay [3], in assay [4], in assay [8] and in assay [9] was “inactive” each time. In [2] (setting [11]), the activity change, positive = activation is 8.76%.

`CCN1/C(=C/C=C/c2sc3ccccc3[n+]2CC)Sc2ccccc21`: the activation in [1] was 0.484% [at 15.8 µM]. The Potency was 7.6 µM (active) in assay [10], 0.231 µM (active) in assay [6], 1.04 µM (active) in assay [7] and 9.28 µM (active) in assay [9]. Moreover, the activity change, positive = activation in assay [2] (setting [11]) was -58.8% [at 19 µM]. Also, the cytotoxicity in assay [4] was -12.5% [at 15.8 µM].

For `N/C(=N\N=C\c1ccc(Cl)cc1)N/N=C/c1ccc(Cl)cc1`, in assay [5], the Potency entry is “inactive”. In addition, the Potency in assay [6] is 29.8 µM (active); in assay [9] it was 23.9 µM (active). The activity change, positive = activation in [2] (setting [11]) was -44.1% [at 42.5 µM].

As for `CCCCCCC[N+](CC)(CC)CCCCc1ccc(Cl)cc1`, the Potency entry in assay [5], in assay [10] and in assay [4] was “inactive” in each case. In addition, the values for the Potency in [7] and in [8] were 1.9 µM (active) and 23.9 µM (active), respectively.

Take `CCCCCCCC[P+](CCCCCCCC)(CCCCCCCC)CCCCCCCC`: the Potency was 7.95 µM (active) in assay [10]; 0.108 µM (active) in assay [6]; 13.7 µM (active) in assay [3]; 0.434 µM (active) in assay [7]; 10.9 µM (active) in assay [8]; 6.87 µM (active) in assay [9]. The activity change, positive = activation in assay [2] (setting [11]) is -78.2%. For the same molecule, the Potency result in assay [4] is “inactive”.

Turning to `N=C1N=C(N)c2cc3ccccc3cc21`, the Potency is 127 µM (active) in [10]; 68.6 µM (active) in [6]; 47.6 µM [cytotoxic] (active) in assay [3]; 19.5 µM (active) in assay [7]; 24.5 µM [cytotoxic] (active) in [8]; 54.9 µM (active) in [9]. Further, the activity change, positive = activation in assay [2] (setting [11]) was 2.31% (active). Moreover, the Potency entry in assay [4] was “inactive”.

Consider `CCCC(=O)OC[C@@H](OC(=O)CCC)[C@@H](OC(=O)CCC)[C@H](Cn1c2nc(=O)[nH]c(=O)c-2nc2cc(C)c(C)cc21)OC(=O)CCC`, for which the Potency result in assay [10] and in assay [8] was “inactive” each time. Besides, the figures for the Potency in assay [6] and in assay [4] were 29.8 µM (active) and 19 µM (active), respectively. The activity change, positive = activation in assay [2] (setting [11]) was -44.5% [at 42.5 µM].

Turning to `Nc1ccccc1O`, the Potency result in assay [10], in assay [3], in [4], in [8] and in assay [9] was “inactive” each time. The activity change, positive = activation in assay [2] (setting [11]) is -27.3%.

In the case of `NNc1nc(-c2ccc([N+](=O)[O-])cc2)cs1`, the figures for the Potency in assay [10], in assay [6] and in [7] were 22.5 µM (active), 27.3 µM (active) and 24.5 µM (active), respectively. The activity change, positive = activation in assay [2] (setting [11]) was -52.6%. Moreover, the Potency result in assay [4] and in [9] was “inactive” in each case.

Regarding `CCCCCCCCCCCC[N+](C)(C)CCCCCCCCCCCC`, the Potency in assay [10] was 28.4 µM (active); in assay [6] it was 13.7 µM (active); in assay [3] it was 7.76 µM (active); in [7], 5.49 µM (active); in [8], 6.92 µM (active); in [9], 17.4 µM (active). The activity change, positive = activation in [2] (setting [11]) was -72.6%.
